Assay outcomes from PubChem.
esBAF inh – inhibitors of esBAF chromatin remodeling in mouse ES cells; Bmi1-luciferase knock-in reporter, 24 h; 100% = twice the neutral-well signal; reporter increase, % at 12.5 µM; actives 2% (n = 350,000); AID 602393; in the data active = activation above about 40%; inconclusive = no clear call, values can overlap the other calls;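 note: a rise in the Bmi1 reporter signal indicates esBAF inhibition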
Jurkat NFkB inh – lowers PMA/ionomycin-induced NF-kB signal in Jurkat cells; PMA/ionomycin-induced NF-kB luciferase reporter, luminescence; inhibition, % at 4 µM; actives 0.53% (n = 330,000); AID 435003; in the data active = inhibition above about 50%
Gli-Sufu block – Gli-Sufu pathway antagonism; Sufu-KO-LIGHT fibroblasts, Gli luciferase reporter luminescence; inhibition, % at 5 µM; actives 0.74% (n = 340,000); AID 588413;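 active = inhibition above about 55%, limit read from the data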
SMARCA2 act – SMARCA2 function activation, primary screen; AID 652017; MG213 cells, MMTV-luciferase reporter, dexamethasone, overnight; activation, % at 9.1 µM; actives 1% (n = 370,000); in the data active = activation above about 7.8%
697 NFkB inh – lowers PMA/ionomycin-induced NF-kB signal in 697 B cells. 697 B-cell NF-kB luciferase reporter, 16 h. AID 435022. actives 0.33% (n = 330,000). inhibition, % at 4 µM; in the data active = inhibition above about 35%
Numbers stand for hits; . = inactive; ? = inconclusive; / = no result shown. The list is not random: actives were taken first. Their share in the collection is about 3.3%.

SMILES | esBAF inh | Jurkat NFkB inh | Gli-Sufu block | SMARCA2 act | 697 NFkB inh
CCCNC(=O)C[C@H]1CC[C@H]2[C@@H](COc3ccc(NC(=O)c4cccc(OC)c4)cc3C(=O)N2C)O1 | . | / | / | / | /
COc1ccc(NC(=O)Nc2ccc3c(c2)CC(=O)N([C@H](C)CO)C[C@@H](C)[C@@H](CN(C)Cc2ccc(C(=O)O)cc2)O3)cc1 | . | / | / | / | /
C[C@H]1CCCCO[C@@H](CN(C)CC2CC2)[C@@H](C)CN([C@@H](C)CO)C(=O)c2cc(NC(=O)Nc3ccc(F)cc3)ccc2O1 | . | / | / | / | /
C(=N\Nc1nc2ccccc2[nH]1)/c1cccs1 | 67.5 | . | . | . | .
COc1ccccc1CC(NC(C)=O)C(=O)NC1CCN(C(=O)NCc2ccccc2)CC1 (stereo not drawn) | . | . | . | . | .
Cc1cnc(NC(=O)CCCNC(=O)c2ccc(Cl)cc2)s1 | 42 | . | . | . | .
Cc1nc(NC(=O)CCc2ccccc2)sc1C | 57 | . | . | . | .
CC(=O)c1ccccc1NC(=O)COC(=O)c1c(C)nn(-c2ccccc2)c1C | . | . | . | . | .
COC(=O)c1ccc(COC(=O)c2ccc(C)c(S(=O)(=O)N3CCCCC3)c2)cc1 | 42.7 | . | . | . | .
O=[N+]([O-])c1ccc(C=CC=Cc2ccccc2)cc1 | 56 | / | / | . | /
COc1ccccc1NC(=O)Nc1nnc(C(C)c2ccccc2)s1 (stereo not drawn) | 53 | . | . | . | .
COc1ccc(Cc2c(-c3cccc(Cl)c3)nc3ccc(Br)cn23)c(C)c1 | 51 | / | / | . | /
C[C@H]1CN([C@@H](C)CO)C(=O)c2cc(-c3ccccc3F)cnc2O[C@H]1CN(C)C(=O)C1CCC1 | . | / | / | / | /
C=CCOc1ccccc1/C=N/NC(=O)c1ccc(Cl)cc1Cl | . | . | . | . | .
CC1(c2ccc(NC(=O)c3ccccc3F)cc2)CC1(Cl)Cl (stereo not drawn) | 63 | . | . | . | .
CCSc1nnc(-c2cccs2)o1 | 44 | . | . | . | .
COc1ccc(S(=O)(=O)N(C)C[C@@H]2Oc3c(NC(=O)Nc4c(C)noc4C)cccc3C(=O)N([C@@H](C)CO)C[C@@H]2C)cc1 | . | / | / | / | /
O=C(NCc1ccco1)C1CC(c2c(Cl)cccc2Cl)=NO1 (stereo not drawn) | . | . | . | . | .
CCCc1cc(=O)oc2cc(OC(C)C(=O)NCCCn3ccnc3)ccc12 (stereo not drawn) | . | . | . | 7.9 | .
Cc1cccc2c1-c1sc(C(=O)N3CCCCC3)cc1CO2 | 67.6 | . | . | . | .
COc1ccc(C(O)c2nc(-c3cnc4ccccc4c3)cs2)cc1 (stereo not drawn) | 49 | / | / | . | /
C[C@H]1CN([C@@H](C)CO)C(=O)c2cccc(NC(=O)C3CC3)c2O[C@@H]1CN(C)C(=O)Nc1ccc(F)cc1 | . | / | / | / | /
Cc1nc(-c2cc(-c3ccc(Cl)cc3)no2)cs1 | / | . | . | . | .
COc1ccc(-c2cc(C(=O)N(C)CC(=O)Nc3ccccc3C(F)(F)F)c3ccccc3n2)cc1OC | . | / | / | . | /
COc1ccc(-c2cc(-c3cccs3)nc3sc(C#N)c(N)c23)cc1 | / | . | . | . | .
SMILES | esBAF inh | Jurkat NFkB inh | Gli-Sufu block | SMARCA2 act | 697 NFkB inh
Cc1ccc(OCCn2c(=O)n(C)c3ccccc32)cc1 | 85 | . | . | . | .
C[C@H]1CN([C@@H](C)CO)C(=O)c2cc(C#CC3CCCCC3)cnc2O[C@H]1CN(C)C(=O)Nc1ccccc1 | . | / | / | / | /
CC1CCN(C2=C(NS(=O)(=O)c3ccccc3)C(=O)c3ccccc3C2=O)CC1 | / | . | . | 7.8 | .
Cc1nn(-c2ccccc2)c(N)c1Sc1cccc([N+](=O)[O-])c1 | . | . | . | . | .
CCOC(=O)/C=C/[C@H]1CC2(CCO1)SCCCS2 | 55 | . | . | . | .
Fc1ccc(-c2csc(N3CCSCC3)n2)cc1 | 46 | . | . | . | .
Nc1cc(Cl)nc(N/N=C/c2ccccc2[N+](=O)[O-])n1 | / | . | . | . | .
NC1=NC[C@H](Cc2ccccc2)N1CCCCC1CCCCC1 | . | . | 58 | . | .
CCc1nnc(NC(=O)c2ccc(Cl)nc2)s1 | ? | . | . | . | .
Cc1cccc(-n2ncc3c(NCc4cccs4)ncnc32)c1 | 55.9 | . | . | . | .
CCC(CO)Nc1ccn2nc(-c3ccccc3)cc2n1 (stereo not drawn) | 69 | / | / | . | /
COc1ccc(-c2csc(NC(=O)C3=COCCO3)n2)c(OC)c1 | / | . | . | . | .
OC(c1ccc(F)cc1)c1nc(-c2cnc3ccccc3c2)cs1 (stereo not drawn) | 48 | / | / | . | /
Cn1cc(CNCc2cn[nH]c2-c2ccc(F)cc2)c(-c2ccc3c(c2)OCCO3)n1 | / | . | . | . | .
CCN(CC(=O)Nc1ccccc1C(F)(F)F)C(=O)c1cc(S(=O)(=O)N(C)C)ccc1N1CCCC1 | . | . | . | . | .
COc1ccc(C(=O)Nc2ccc(NC(=O)c3cccs3)cc2)cc1Cl | . | . | . | . | .
CCCCNc1cc(NC(C)=O)cc2cc(OC)c(OC)cc12 | 47 | . | . | . | .
CCCC(=O)Nc1ccc2c(c1)OC[C@H](C)N(Cc1nccs1)C[C@H](C)[C@@H](OC)CN(C)C2=O | . | / | / | / | /
C=CCN1C(=O)S/C(=C\c2ccc(N3CCOCC3)cc2C)C1=O | 73 | . | . | . | .
CC1(C)CC(=O)C(=Cc2cn(-c3ccccc3)nc2-c2ccc(Cl)cc2)C(=O)C1 | 83 | . | . | . | .
O=S1(=O)N=C(N2CCN(c3ccc(F)cc3)CC2)c2ccccc21 | 46 | . | . | . | .
CO[C@H]1CN(C)C(=O)c2cc(NC(=O)c3cccc(F)c3)ccc2OC[C@@H](C)N(CC2CC2)C[C@H]1C | . | / | / | / | /
CCc1ccc(-c2ccc(C(=O)O)cc2)nc1 | 45.7 | . | . | 7.8 | .
O=C(NC(=S)Nc1nc2c(s1)CCCC2)c1ccccc1 | / | / | . | . | /
C[C@H](CO)N1C[C@H](C)[C@H](CN(C)C(=O)Nc2cccc3ccccc23)Oc2ccc(NC(=O)c3ccncc3)cc2C1=O | . | / | / | / | /
SMILES | esBAF inh | Jurkat NFkB inh | Gli-Sufu block | SMARCA2 act | 697 NFkB inh
Cc1cccc(NC(=O)CSc2nnc(-c3ccccc3C)o2)c1 | 44.5 | / | . | . | /
Clc1ccccc1CSc1nnc(-c2ccncc2)o1 | 49 | . | . | . | .
CN(C)c1ccc(C2C3CCCc4ccccc4C3=NN2C)cc1 (stereo not drawn) | 47 | . | . | . | .
CCCN(C)C[C@@H]1Oc2cc(C3=CCCCC3)ccc2S(=O)(=O)N([C@@H](C)CO)C[C@@H]1C | . | / | / | / | /
C=CCn1cccc(C(=O)Nc2ccc(OC)cc2)c1=O | / | . | . | . | .
C[C@@H]1CN([C@@H](C)CO)C(=O)c2cc(NC(=O)CCCN(C)C)ccc2O[C@@H]1CN(C)S(=O)(=O)c1ccc(F)cc1 | . | / | / | / | /
CCCNC(=O)C[C@@H]1CC[C@H]2[C@@H](COc3ccc(NC(=O)c4ccc(OC)cc4)cc3C(=O)N2C)O1 | . | / | / | / | /
COc1ccc(O)c(C(=O)CC(=O)c2cccnc2)c1 | . | / | . | 13 | /
COc1cccc(S(=O)(=O)N(C)C[C@@H]2Oc3cc(C#CCC(C)C)ccc3S(=O)(=O)N([C@@H](C)CO)C[C@H]2C)c1 | . | / | / | / | /
Cc1ccc(C(=O)Nc2ncc([N+](=O)[O-])s2)cc1 | . | / | 60.1 | . | /
COc1ccc2[nH]c(=O)c(-c3nnn(-c4ccccc4)n3)cc2c1 | 58 | . | . | . | .
